Compound activity deposited in PubChem BioAssay by several laboratories.
CRFR2-BP antag = antagonists of CRF-BP/CRF-R2 complex, primary screen, cell-based, HEK293, calcium dye fluorescence, uHTS. 350,000 tested, 0.59% active. CRF-induced calcium fluorescence. AID 588475, 2011. inhibition, % at 11.8 µM;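 active = inhibition of the ligand-induced calcium signal above about 50% at the single tested concentration, limit read from the data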
ANO1 activ = TMEM16A chloride channel activators or potentiators, primary screen, cell-based, HTS. HEK293 TMEM16A/YFP-H148Q/I152L, iodide quench fluorescence; active compounds read low. 340,000 tested, 0.3% active. Anoctamin-1 (Mus musculus), Q8BHY3. AID 623877, 2012. B-score at 10 µM;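 active = fluorescence-ratio B-score plate-corrected deviation score at least 3 library SD below zero, with starting fluorescence score within 5 deviations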;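 note: channel opened by trigger with iodide after compound preincubation; score built on the fluorescence ratio of max minus min over baseline; more negative score means more quench and so TMEM16A activation or potentiation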
NR3A LBD binder = binders of NR3A ligand-binding domain, primary screen, biophysical, differential scanning fluorimetry, uHTS. Glutamate receptor ionotropic, NMDA 3A (GRIN3A) ligand-binding domain. NR3A LBD differential scanning fluorimetry, Tm shift; 0% = protein alone, 100% = glycine-bound protein. Tm shift relative to glycine control, % at 25 µM. 340,000 tested, 2.5% active;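 active = melting temperature shift of at least 10% of the positive control shift, at one fixed dose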
ANO1 block = TMEM16A chloride channel inhibitors, primary screen, cell-based, HTS; normalized B-score (activity score, 25-100; higher = stronger inhibition) at 10 µM; HEK293 TMEM16A/YFP iodide influx fluorescence, ionomycin; 310,000 tested, 1.2% active;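 active = ratio plate-corrected score three or more library SD toward inhibition, starting fluorescence score within five deviations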;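 note: score derived from kinetic fluorescence span divided by baseline fluorescence per well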
MPTP inh = mitochondrial permeability transition pore inhibitors, primary screen, biochemical, isolated mouse mitochondria, absorbance; Ca2+ swelling absorbance, 30 min; inhibition, % at 10 µM; 360,000 tested, 1.4% active; AID 602449, 2012;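 active = inhibition of 50% or more, scaled per plate between neutral and stimulator controls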;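 note: 0% = DMSO wells given calcium and 100% = 1 mM EGTA wells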
CRFR2-BP ag = agonists of CRF-BP/CRF-R2 complex, primary screen, cell-based, HEK293, calcium dye fluorescence, uHTS; calcium dye fluorescence (FLIPR); percent of saturating CRF peptide response; AID 588473, 2011; 350,000 tested, 0.46% active; activation, % at 13.2 µM; CRF-binding protein / CRF receptor 2 complex (human);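 active = activation of at least 50%, plus an integration ratio under a set limit after plate pattern correction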;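 note: plate controls were neutral control wells without compound for no effect and CRF at EC100 for full effect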
Rh123 counter = fluorescence retest of MPTP screen hits in isolated mitochondria, single concentration. inhibition, % at 10 µM. AID 624504, 2012. 5,000 tested, 78% active. shares compounds with MPTP inh. membrane potential, Rhodamine 123 fluorescence; in the data active = inhibition above about 22%;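 note: 0% = DMSO vehicle and 100% = positive control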
Active calls of the source: *; i = inactive; · = not tested or not shown. An excerpt weighted towards active compounds, which were near 5.1% of everything screened.

SMILES	CRFR2-BP antag	ANO1 activ	NR3A LBD binder	ANO1 block	MPTP inh	CRFR2-BP ag	Rh123 counter
CS(=O)(=O)c1ccc2c(c1)sc1nc(=O)c(/C=C3/C=CC(=O)C(O)=C3)c(N)n12	-29	i	10	i	17	28	·
CCCCN(C)c1c(C)nc2ccc(C(=O)NCCOc3ccc(OC)cc3)cn12	·	·	·	·	96*	·	78*
CN(C)S(=O)(=O)Oc1cccc(C(=O)Nc2ccc(Cl)c(Cl)c2)c1	-53	i	9	i	96*	9	91*
Cc1nc(SCc2nc3cc(Cl)c(F)cc3[nH]2)c2oc3ccccc3c2n1	1	i	9	·	63*	2	80*
FC(F)(F)c1cnc(N2CCN(C(=S)NCc3ccccc3)CC2)c(Cl)c1	0	i	-6	i	54*	3	51*
Cc1cccc(NC(=O)Nc2ccc3c(c2)CCC3)c1	7	i	16*	i	80*	1	77*
Cc1nnsc1-c1onc(C)c1C(=O)Nc1cc(Cl)cc(Cl)c1	-2	i	7	i	84*	-3	79*
COC(=O)N(C)C[C@@H]1OCc2cnnn2CCCC(=O)N([C@H](C)CO)C[C@@H]1C	22	·	·	·	1	1	·
COc1ccc(S(=O)(=O)N2CCC3(CC2)CC(=O)c2ccccc2O3)cc1C	10	i	3	i	-1	-1	·
C[C@@H](CN1CCC[C@H]1CN1C(N)=NC[C@@H]1Cc1ccccc1)N1C[C@@H](Cc2ccccc2)N(CCc2ccc(Cl)c(Cl)c2)C1=N	46	i	-1	·	74*	0	8
O=C(CCCSc1ccccc1)Nc1ccc(Cl)c(S(=O)(=O)N2CCOCC2)c1	-9	i	-1	·	12	3	·
Oc1c(Br)cc(Br)cc1/C=N/NC(=S)N[C@H]1CC2C=CC1C2 (stereo partly specified)	13	i	14*	i	84*	7	58*
COc1cc(C)c(NC(=S)Nc2ccc(Cl)c(Cl)c2)cc1OC	18	i	1	i	100*	-5	82*
O=C(COC(=O)COc1ccc2c(c1)CCC2)Nc1ccccc1C(F)(F)F	15	i	1	·	-1	-1	·
Cc1cc(C(=O)COc2ccccc2C(N)=O)c(C)n1C	-2	i	-1	i	2	0	·
CCC(CC)NC(=O)C1CCN(c2ccc(S(=O)(=O)N3CCOCC3)cc2[N+](=O)[O-])CC1	0	i	-1	·	-1	0	·
CCn1c2ccccc2c2cc(NC(=O)CN3CCCC3)ccc21	-12	i	0	i	24	-2	·
O=[N+]([O-])c1cc(NS(=O)(=O)c2ccc(Cl)nc2)ccc1Cl	19	i	1	i	85*	15	97*
N#C/C(=C/c1ccc([N+](=O)[O-])cc1)C(=O)Nc1ccccc1O	-70	i	-10	i	0	5	·
CC(C)CN(Cc1cc(=O)oc2cc(-c3ccccc3)c(O)cc12)CC(C)C	-5	i	-1	i	93*	0	85*
C(=N\Nc1nc2ccccc2s1)/c1cccs1	-33	i	-2	i	3	7	·
COc1cc(NC(=S)Nc2ccc(Br)cc2Cl)c(OC)cc1Cl	14	i	-2	i	90*	1	89*
CCOc1ccc(OCCC(=O)OCC(=O)NCc2ccc(Cl)cc2)cc1	0	i	4	i	-2	0	·
CCCCNS(=O)(=O)c1ccc(S(=O)(=O)NCc2ccncc2)cc1	4	i	2	i	80*	-2	70*
Cc1cc(C)c(CN2CCN(C(=O)Cn3cnc4c(NCc5ccccc5)ncnc43)CC2)c(C)c1	9	·	0	·	80*	-1	84*
SMILES	CRFR2-BP antag	ANO1 activ	NR3A LBD binder	ANO1 block	MPTP inh	CRFR2-BP ag	Rh123 counter
O=C1CCCCN1CC(=O)N1CCCC(Nc2ccc(F)cc2)C1 (stereo unspecified)	-9	i	-1	i	0	1	·
O=C(CCc1ccccc1)N/N=C/c1cccc(O)c1	-1	i	-14	i	-3	0	·
Cc1ccccc1NC1=NS(=O)(=O)c2ccccc21	-3	i	-1	i	-1	-1	·
O=C1CC2(CCN(C(=O)C3CC(=O)N(c4ccccc4)C3)CC2)Oc2ccccc21 (stereo unspecified)	10	i	2	i	-1	-3	·
COc1cccc(-c2csc(Nc3ccc(Oc4ccccc4)cc3)n2)c1	·	·	·	·	1	·	·
O=C1NC(=O)/C(=C/c2ccc(O)cc2)S1	-6	i	-20	i	0	1	·
COc1ccc(C2Nc3ccccc3C(=O)N2c2ccc(F)cc2)cc1CSc1ccccn1 (stereo unspecified)	17	i	-4	i	0	-2	·
O=C(OCC(=O)c1ccc[nH]1)c1ccc(S(=O)(=O)C(F)F)cc1	13	·	·	·	0	0	·
CN(CC(=O)Nc1ccc(F)c(F)c1F)C(=O)CCc1nc2sc3c(c2c(=O)[nH]1)CCCC3	-9	i	-1	i	0	0	·
O=C(Nc1ccc([N+](=O)[O-])cc1)C(c1ccccc1)c1ccccc1	5	·	·	·	82*	5	108*
O=C(NCc1csc(-c2cccs2)n1)c1cccc(Cl)c1	-1	i	7	i	6	0	·
O=C(/C=C/C(Cl)(Cl)Cl)Nc1ccc(Cl)cc1	6	i	-10	·	96*	7	102*
